For 39 targets, log2 fold change results are on record in the supplement of paper PMC10849652.

The full data set covers some 7,900 targets. This sample favours those with a hit. About 0.6% of all pairs of compound and target were hits.

Sequence of UniProt P46020 (P46020 whole entry, looked up): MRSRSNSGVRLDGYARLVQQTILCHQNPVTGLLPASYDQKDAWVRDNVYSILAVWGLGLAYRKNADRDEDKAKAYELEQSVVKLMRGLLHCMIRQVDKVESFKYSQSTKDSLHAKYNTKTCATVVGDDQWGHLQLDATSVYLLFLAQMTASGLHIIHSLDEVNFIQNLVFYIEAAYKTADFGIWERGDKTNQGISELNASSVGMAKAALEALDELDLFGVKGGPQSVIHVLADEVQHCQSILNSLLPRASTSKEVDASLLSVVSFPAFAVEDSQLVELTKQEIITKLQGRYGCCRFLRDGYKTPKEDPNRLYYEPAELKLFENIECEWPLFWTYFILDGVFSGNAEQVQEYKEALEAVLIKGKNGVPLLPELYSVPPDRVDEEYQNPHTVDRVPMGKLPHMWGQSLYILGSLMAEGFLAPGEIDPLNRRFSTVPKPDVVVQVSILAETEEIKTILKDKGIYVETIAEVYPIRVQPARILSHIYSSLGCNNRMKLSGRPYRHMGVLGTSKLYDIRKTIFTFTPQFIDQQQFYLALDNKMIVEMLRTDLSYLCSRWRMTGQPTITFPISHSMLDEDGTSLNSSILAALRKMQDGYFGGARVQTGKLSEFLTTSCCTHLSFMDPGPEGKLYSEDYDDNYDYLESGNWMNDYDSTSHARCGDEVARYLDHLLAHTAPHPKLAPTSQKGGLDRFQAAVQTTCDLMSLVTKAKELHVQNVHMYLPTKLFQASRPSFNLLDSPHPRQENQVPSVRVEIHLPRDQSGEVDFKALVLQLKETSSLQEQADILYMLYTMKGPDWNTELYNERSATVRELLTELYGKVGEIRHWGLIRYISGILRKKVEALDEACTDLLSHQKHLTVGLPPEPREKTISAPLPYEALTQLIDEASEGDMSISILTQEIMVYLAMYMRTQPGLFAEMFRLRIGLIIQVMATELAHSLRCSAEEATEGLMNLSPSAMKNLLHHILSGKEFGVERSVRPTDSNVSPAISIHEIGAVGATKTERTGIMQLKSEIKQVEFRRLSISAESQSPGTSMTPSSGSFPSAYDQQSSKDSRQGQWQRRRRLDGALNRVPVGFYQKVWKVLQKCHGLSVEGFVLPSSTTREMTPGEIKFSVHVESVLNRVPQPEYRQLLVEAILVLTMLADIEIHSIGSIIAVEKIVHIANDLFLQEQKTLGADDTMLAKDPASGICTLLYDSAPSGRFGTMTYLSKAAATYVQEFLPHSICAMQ
Sequence of UniProt O75340 (O75340 whole entry, looked up): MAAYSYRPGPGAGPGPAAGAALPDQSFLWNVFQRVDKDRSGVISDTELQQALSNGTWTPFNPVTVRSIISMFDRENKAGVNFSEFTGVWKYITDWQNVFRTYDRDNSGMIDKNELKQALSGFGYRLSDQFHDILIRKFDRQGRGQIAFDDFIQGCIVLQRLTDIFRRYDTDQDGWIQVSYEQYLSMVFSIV
Sequence of UniProt P06454 (P06454 whole entry, looked up): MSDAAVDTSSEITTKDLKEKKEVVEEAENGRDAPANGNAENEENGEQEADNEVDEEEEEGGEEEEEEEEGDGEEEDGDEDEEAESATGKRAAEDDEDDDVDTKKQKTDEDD
Sequence of UniProt Q86UU1 (Q86UU1 whole entry, looked up): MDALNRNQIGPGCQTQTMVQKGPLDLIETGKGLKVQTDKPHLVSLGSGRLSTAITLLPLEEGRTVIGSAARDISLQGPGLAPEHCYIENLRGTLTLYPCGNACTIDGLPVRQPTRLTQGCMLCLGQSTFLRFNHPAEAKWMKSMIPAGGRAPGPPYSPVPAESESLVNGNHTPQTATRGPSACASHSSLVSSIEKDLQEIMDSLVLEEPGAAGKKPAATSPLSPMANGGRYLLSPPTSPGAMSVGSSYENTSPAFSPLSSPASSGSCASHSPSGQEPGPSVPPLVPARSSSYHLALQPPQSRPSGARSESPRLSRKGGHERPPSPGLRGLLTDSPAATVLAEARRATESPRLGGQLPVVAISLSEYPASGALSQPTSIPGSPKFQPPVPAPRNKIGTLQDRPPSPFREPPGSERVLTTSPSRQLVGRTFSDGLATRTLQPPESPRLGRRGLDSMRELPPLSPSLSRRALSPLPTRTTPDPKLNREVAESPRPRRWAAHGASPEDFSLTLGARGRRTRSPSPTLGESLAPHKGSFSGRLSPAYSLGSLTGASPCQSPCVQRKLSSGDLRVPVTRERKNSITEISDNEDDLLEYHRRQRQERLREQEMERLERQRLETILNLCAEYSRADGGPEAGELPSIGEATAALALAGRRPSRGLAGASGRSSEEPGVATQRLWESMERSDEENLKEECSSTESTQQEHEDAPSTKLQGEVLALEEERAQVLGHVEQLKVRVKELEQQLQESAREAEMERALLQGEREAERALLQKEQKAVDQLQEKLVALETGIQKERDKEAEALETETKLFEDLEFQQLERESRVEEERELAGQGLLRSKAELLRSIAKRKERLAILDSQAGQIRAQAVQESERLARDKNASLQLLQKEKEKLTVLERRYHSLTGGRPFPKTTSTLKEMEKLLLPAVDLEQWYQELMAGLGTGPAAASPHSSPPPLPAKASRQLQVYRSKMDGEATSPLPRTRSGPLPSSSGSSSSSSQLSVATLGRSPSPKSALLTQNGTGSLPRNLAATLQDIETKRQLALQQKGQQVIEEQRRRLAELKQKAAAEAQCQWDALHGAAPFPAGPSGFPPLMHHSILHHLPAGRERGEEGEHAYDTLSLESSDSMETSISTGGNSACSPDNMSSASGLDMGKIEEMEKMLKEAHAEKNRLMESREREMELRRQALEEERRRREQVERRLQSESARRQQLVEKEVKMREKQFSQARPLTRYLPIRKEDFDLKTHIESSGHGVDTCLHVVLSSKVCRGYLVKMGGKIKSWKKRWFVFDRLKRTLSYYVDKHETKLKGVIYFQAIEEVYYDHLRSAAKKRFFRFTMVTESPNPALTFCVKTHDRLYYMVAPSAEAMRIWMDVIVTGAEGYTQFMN
Sequence of UniProt Q9H300 (Q9H300 whole entry, looked up): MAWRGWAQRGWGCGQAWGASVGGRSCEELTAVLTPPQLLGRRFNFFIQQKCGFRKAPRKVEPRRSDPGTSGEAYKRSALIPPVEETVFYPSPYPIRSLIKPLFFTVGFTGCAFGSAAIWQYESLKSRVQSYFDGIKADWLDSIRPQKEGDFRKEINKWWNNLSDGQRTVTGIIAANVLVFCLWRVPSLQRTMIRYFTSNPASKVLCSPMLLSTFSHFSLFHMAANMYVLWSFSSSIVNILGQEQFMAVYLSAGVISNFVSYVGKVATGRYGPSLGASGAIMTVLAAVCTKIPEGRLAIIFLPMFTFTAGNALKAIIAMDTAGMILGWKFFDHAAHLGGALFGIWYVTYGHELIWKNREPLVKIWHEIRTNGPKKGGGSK
Sequence of UniProt O95453 (O95453 whole entry, looked up): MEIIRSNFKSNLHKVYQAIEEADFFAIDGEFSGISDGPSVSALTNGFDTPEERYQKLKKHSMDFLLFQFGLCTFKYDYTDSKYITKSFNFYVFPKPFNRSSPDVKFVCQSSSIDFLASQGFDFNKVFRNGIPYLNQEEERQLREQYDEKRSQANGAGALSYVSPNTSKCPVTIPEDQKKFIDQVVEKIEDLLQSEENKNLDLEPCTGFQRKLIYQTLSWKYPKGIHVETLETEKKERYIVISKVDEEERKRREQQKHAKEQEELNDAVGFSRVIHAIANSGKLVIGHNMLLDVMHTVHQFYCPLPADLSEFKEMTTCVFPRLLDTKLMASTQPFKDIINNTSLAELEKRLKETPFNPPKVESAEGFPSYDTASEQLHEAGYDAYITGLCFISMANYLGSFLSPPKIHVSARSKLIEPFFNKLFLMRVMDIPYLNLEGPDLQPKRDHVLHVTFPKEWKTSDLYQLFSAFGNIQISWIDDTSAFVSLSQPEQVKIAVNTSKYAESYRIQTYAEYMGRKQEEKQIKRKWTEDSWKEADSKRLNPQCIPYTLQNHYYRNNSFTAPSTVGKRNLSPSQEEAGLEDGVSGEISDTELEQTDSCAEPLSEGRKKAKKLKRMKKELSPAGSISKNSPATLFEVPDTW
Sequence of UniProt P28065 (P28065 whole entry, looked up): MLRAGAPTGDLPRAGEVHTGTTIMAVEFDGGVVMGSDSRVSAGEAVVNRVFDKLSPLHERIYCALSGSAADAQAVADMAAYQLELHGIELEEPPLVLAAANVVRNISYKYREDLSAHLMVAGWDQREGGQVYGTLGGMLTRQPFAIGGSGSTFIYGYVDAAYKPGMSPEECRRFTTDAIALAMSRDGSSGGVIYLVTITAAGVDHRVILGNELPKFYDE
Sequence of UniProt Q10713 (Q10713 whole entry, looked up): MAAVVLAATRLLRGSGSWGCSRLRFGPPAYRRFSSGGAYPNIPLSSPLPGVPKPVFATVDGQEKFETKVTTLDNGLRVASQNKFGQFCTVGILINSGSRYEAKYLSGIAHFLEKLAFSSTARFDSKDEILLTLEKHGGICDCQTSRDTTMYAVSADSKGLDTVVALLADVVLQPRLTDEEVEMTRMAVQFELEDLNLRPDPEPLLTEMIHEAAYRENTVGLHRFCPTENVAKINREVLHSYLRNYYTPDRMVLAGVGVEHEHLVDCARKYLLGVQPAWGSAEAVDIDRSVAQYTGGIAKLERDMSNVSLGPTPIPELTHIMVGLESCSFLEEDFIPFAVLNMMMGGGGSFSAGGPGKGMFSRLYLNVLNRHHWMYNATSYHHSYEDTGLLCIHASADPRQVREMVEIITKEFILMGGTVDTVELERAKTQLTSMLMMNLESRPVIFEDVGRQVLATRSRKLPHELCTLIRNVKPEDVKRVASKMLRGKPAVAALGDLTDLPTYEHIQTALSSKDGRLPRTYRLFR
Sequence of UniProt Q15004 (Q15004 whole entry, looked up): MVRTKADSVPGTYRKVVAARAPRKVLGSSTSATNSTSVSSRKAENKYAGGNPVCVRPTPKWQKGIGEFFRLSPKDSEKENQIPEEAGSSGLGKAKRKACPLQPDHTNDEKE
Sequence of UniProt Q7RTV0 (Q7RTV0 whole entry, looked up): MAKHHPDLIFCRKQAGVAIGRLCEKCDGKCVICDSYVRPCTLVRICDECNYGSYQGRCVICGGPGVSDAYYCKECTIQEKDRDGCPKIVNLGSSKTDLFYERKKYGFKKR

Compound in the assay: c1cn2cc(-c3ccc4cn[nH]c4c3)nc(Nc3ccc(N4CCOCC4)cc3)c2n1 [entospletinib]
Nature of the assay: log2 fold change, soluble protein after heating vs DMSO (PISA); higher = thermal stabilisation; K562 cells, 10 uM, 30 min; active = over 0.2 and 3.5 SD of the protein, either way, in both replicates (recomputed). In a few lines: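 K562 cells at 2×10^6 cells/mL were treated for 30 min with 10 μM compound, and aliquots were heated for 3 min over 48°C-58°C before pooling. Extraction used PBS with 0.5% NP-40 at 4°C, and soluble protein was the supernatant after 21,000xg for 90 min, measured by TMTpro 16plex LC-MS/MS with channel sums equalised. Thermal stability values, relative to control samples and from duplicates, are log2 fold changes.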
Consider PIP4K2A (UniProt P48426), for which the log2 fold change was -0.049 (inactive).
In the case of PPP1R12C (UniProt Q9BZL4), the log2 fold change is 0.038 (inactive).
In the case of PRPF3 (UniProt O43395) it was -0.08 (inactive).
To PHF5A (UniProt Q7RTV0) belongs -0.101 (inactive); to PITRM1 isoform 2 (UniProt Q5JRX3), -0.103 (inactive); to PARN (UniProt O95453), -0.06 (inactive).
In the case of PSMD7 (UniProt P51665) it was 0.064 (inactive); in that of PDLIM7 (UniProt Q9NR12), 0.012 (inactive).
Regarding PRKCD (UniProt Q05655), the log2 fold change was 0.018 (inactive).
As for PPP4R3B (UniProt Q5MIZ7), the log2 fold change was -0.064 (inactive).
Turning to PARL (UniProt Q9H300), the log2 fold change is 0.018 (inactive).
To PHLDB1 isoform 2 (UniProt Q86UU1) belongs -0.005 (inactive); to PPP2R5C isoform 2 (UniProt Q13362), -0.041 (inactive).
In the case of PNPLA8 (UniProt Q9NP80) it was -0.015 (inactive).
As to PPP6R1 (UniProt Q9UPN7), the log2 fold change was 0.033 (inactive).
In the case of PLD3 (UniProt Q8IV08) it was -0.01 (inactive); in that of PPIL1 (UniProt Q9Y3C6), 0.052 (inactive); in that of PTMA (UniProt P06454), 0.047 (inactive).
To POLD1 (UniProt P28340) belongs 0.001 (inactive); to PIGT (UniProt Q969N2), -0.018 (inactive).
In the case of PSMB9 (UniProt P28065) it was -0.251 (inactive); in that of POLR2G (UniProt P62487), 0.183 (inactive).
As to PIK3C3 (UniProt Q8NEB9), the log2 fold change is 0.039 (inactive).
Turning to PIK3CD (UniProt O00329), the log2 fold change was -0.206 (inactive).
To PDS5B (UniProt Q9NTI5) belongs -0.055 (inactive).
Turning to PCLAF (UniProt Q15004), the log2 fold change was -0.132 (inactive).
Take PTEN isoform 2 (UniProt P60484): the log2 fold change was 0.025 (inactive).
To PTP4A2 (UniProt Q12974) belongs -0.019 (inactive); to PDCD6 (UniProt O75340), 0.024 (inactive).
Consider PHKA2 (UniProt P46019), for which the log2 fold change is -0.043 (inactive).
Regarding POLR2E (UniProt P19388), the log2 fold change was 0.032 (inactive).
In the case of PMPCA (UniProt Q10713) it was -0.046 (inactive); in that of PARP1 (UniProt P09874), -0.092 (inactive); in that of PHKA1 (UniProt P46020), 0.063 (inactive).
To PSME4 (UniProt Q14997) belongs -0.003 (inactive); to PRKACA (UniProt P17612), 0.007 (inactive); to RAB11FIP1 (UniProt Q6WKZ4), -0.018 (inactive).
For the target PPID (UniProt Q08752), the log2 fold change is 0.019 (inactive).
On to PIKFYVE (UniProt Q9Y2I7), for which the log2 fold change is 0.003 (inactive).
